Assay outcomes: PubChem BioAssay, The Scripps Research Institute Molecular Screening Center
MBD2 DNA inh: MBD2-methylated oligo binding inhibition | Q9UBB5 | TR-FRET, MBD2 binding to methylated oligonucleotide | inhibition, % at 4.4 µM | 370,000 tested, 0.31% active | AID 686964; in the data active = inhibition above about 13%
PRMT1 inh: blocks human protein arginine methyltransferase 1. recombinant PRMT1, activity-based probe fluorescence polarization. AID 652257. inhibition, % at 2.79 µM. 370,000 tested, 1.3% active. Q99873;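 active = inhibition above about 21% made by adding two undisclosed values, limit read from the data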
UHRF1 MBD2 ctr: blocks human UHRF1 binding to methylated DNA; Q96T88; UHRF1 binding to methylated oligo, TR-FRET; inhibition, % at 4.4 µM; 370,000 tested, 0.75% active; in the data active = inhibition above about 21%;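 note: UHRF1 SRA domain binding a hemimethylated CpG hairpin DNA probe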
Target sequence (Q96T88 whole entry, looked up, the tested form may be a part): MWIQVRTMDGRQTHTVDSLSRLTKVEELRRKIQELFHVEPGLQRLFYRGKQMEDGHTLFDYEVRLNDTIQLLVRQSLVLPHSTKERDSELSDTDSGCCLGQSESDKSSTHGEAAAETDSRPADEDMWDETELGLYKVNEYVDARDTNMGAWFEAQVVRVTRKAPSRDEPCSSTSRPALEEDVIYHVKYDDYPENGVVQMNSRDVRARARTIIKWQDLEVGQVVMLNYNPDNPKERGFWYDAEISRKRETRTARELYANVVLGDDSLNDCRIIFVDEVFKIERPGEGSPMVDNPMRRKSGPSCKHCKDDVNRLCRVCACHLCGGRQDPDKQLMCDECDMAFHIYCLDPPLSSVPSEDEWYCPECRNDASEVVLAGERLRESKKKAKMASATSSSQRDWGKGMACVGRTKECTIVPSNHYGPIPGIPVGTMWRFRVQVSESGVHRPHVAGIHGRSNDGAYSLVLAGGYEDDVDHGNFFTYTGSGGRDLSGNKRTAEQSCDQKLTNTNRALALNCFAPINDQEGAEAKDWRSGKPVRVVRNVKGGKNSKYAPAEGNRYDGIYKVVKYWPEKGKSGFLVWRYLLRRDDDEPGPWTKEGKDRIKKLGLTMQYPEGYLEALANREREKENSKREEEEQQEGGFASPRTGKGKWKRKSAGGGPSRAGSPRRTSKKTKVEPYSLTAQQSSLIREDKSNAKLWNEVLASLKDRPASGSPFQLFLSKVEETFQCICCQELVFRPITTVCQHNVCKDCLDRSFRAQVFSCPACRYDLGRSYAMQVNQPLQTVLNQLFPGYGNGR
LEDGF integ inh: blocks HIV-1 LEDGF/p75-dependent DNA integration; inhibition, % at 3.7 µM; 370,000 tested, 0.64% active; AID 743269; TR-FRET IN-LEDGF/p75 DNA integration, Eu/Cy5;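 active = inhibition above the screen-wide mean plus 3 SD, cut at about 13% in these data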;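 note: signal is the Cy5 over europium emission ratio at 671 and 618 nm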
IN multimer up: counter-screen for LEDGF/p75 integration inhibitors: HIV-1 integrase multimerization activators; shares compounds with LEDGF integ inh; TR-FRET HIV-1 integrase multimerization, biochemical; activation, % at 7.7 µM; 2,000 tested, 17% active; AID 1053131; in the data active = activation above about 8.9%
TR-FRET interf: optically interferes with TR-FRET readout in LEDGF counter-screen | shares compounds with LEDGF integ inh | TR-FRET optical interference counterscreen, HIV-1 IN multimerization | inhibition, % at 7.7 µM | 2,000 tested, under 10 active | AID 1053135;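 active = inhibition above the mean over all tested compounds plus 3 SD, which no compound reached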
LEDGF integ conf: LEDGF/p75-dependent HIV-1 integration inhibition, confirmation. shares compounds with LEDGF integ inh. TR-FRET LEDGF/p75-dependent HIV-1 integration, biochemical. 2,000 tested, 36% active. inhibition, % at 3.7 µM. AID 1053136; in the data active = inhibition above about 14%
Large screens that a line does not name were inactive (follow-up assays come after a bar, where shown). In the library only some 2.5% were active in any assay of this set; here they are far more common.

COc1cc(C(=O)C(=O)N2CCC(Cc3ccccc3)CC2)cc2ccccc12	none
CNC(=S)NNC(=O)c1cccn(Cc2cccc(C(F)(F)F)c2)c1=O	none
O=c1oc2ccccc2c(Nc2cccc(O)c2)c1[N+](=O)[O-]	none
CC(=O)c1sc(NC(=O)c2ccc(COc3ccccc3Cl)o2)nc1C	none
CCCc1cnc(Nc2nc(C(N)Cc3ccc(OC)cc3)cs2)nc1 (configuration not stated)	LEDGF integ inh 13.4 | IN multimer up inactive | TR-FRET interf inactive | LEDGF integ conf inactive
C=CCCC1CN(Cc2ccc(OC)cc2)S(=O)(=O)c2c(cccc2N(C)S(=O)(=O)c2ccc(C)cc2)O1 (configuration not stated)	LEDGF integ inh 89.2 | IN multimer up inactive | TR-FRET interf inactive | LEDGF integ conf inactive
O=c1oc(/C=C/c2ccco2)nc2sc3c(c12)CCC3	UHRF1 MBD2 ctr 40, LEDGF integ inh 25 | IN multimer up inactive | TR-FRET interf inactive | LEDGF integ conf inactive
CCn1c(=O)[nH]c2cc(Cl)c(Cl)cc21	LEDGF integ inh 16 | IN multimer up inactive | TR-FRET interf inactive | LEDGF integ conf inactive
CCOC(=O)C1=NS(=O)(=O)NC(C)=C1	LEDGF integ inh 15.6 | IN multimer up inactive | TR-FRET interf inactive | LEDGF integ conf inactive
O=C(CCNS(=O)(=O)c1ccccc1)NNC(=O)C1COc2ccccc2O1 (configuration not stated)	LEDGF integ inh 14 | IN multimer up inactive | TR-FRET interf inactive | LEDGF integ conf inactive
Cn1nnc(NC(=O)c2ccc([N+](=O)[O-])cc2Cl)n1	LEDGF integ inh 51.3 | IN multimer up inactive | TR-FRET interf inactive | LEDGF integ conf inactive
O=C(NC1CC(=O)N(c2ccc(Cl)cc2)C1)N1CCN(C(=O)c2ccco2)CC1 (configuration not stated)	none
N#C/C(=C\c1cccs1)c1nc2ccccc2[nH]1	none
O=C(COC(=O)CCC(=O)c1ccc(F)cc1)Nc1ccc2[nH]c(=O)[nH]c2c1	none
C=CCN(CC=C)C(=S)NC(=O)c1ccc(-c2ccccc2)cc1	LEDGF integ inh 23 | IN multimer up inactive | TR-FRET interf inactive | LEDGF integ conf 17
Cc1ccc(C)c(OCc2cc(C(=O)N3CCNC(=O)C3)no2)c1	LEDGF integ inh 27 | IN multimer up inactive | TR-FRET interf inactive | LEDGF integ conf inactive
Cc1cc(C)c2c(n1)SCC(=O)N2CC(=O)Nc1cccc(Cl)c1	none
CCC/C(C(=O)NCCO)=C1/c2ccccc2C(=O)N1c1ccccc1	LEDGF integ inh 17.5 | IN multimer up inactive | TR-FRET interf inactive | LEDGF integ conf inactive
CS(=O)(=O)N1CCSC1c1ccc(Br)cc1 (configuration not stated)	none
CCC/C=C/c1ccc(CN2C(C(C)C)C(=O)N(Cc3cn(CC4CCCCC4)nn3)CCS2(=O)=O)cc1 (configuration not stated)	none
CCOc1ccc(Cc2c(C)[nH]c3ccc(C(=O)O)cc3c2=S)cc1	LEDGF integ inh 14 | IN multimer up inactive | TR-FRET interf inactive | LEDGF integ conf inactive
Oc1ccc(-c2csc(Nc3cccc4ccccc34)n2)cc1O	LEDGF integ inh 24 | IN multimer up 17 | TR-FRET interf inactive | LEDGF integ conf 68
CC(CNc1ccccc1O)C(=O)O (configuration not stated)	PRMT1 inh 23, LEDGF integ inh 23 | IN multimer up 11 | TR-FRET interf inactive | LEDGF integ conf inactive
COc1ccc([N+](=O)[O-])cc1NCC(=O)Nc1cccc(S(=O)(=O)N2CCCC2)c1	none
O=C1C=C(c2cccs2)C[C@H](c2ccccc2)[C@H]1n1nnc([N+](=O)[O-])n1	LEDGF integ inh 14 | IN multimer up inactive | TR-FRET interf inactive | LEDGF integ conf 18
COC(=O)[C@]12C[C@H](CC(=O)N3CCN(C(=O)C4CC4)CC3)C(=O)N(Cc3cccc4ccccc34)C1=C[C@H](C1CCCC1)O[C@@H]2C	none
CCOC(=O)c1sc(N)c(C(=O)OC)c1C	none
CCCCn1c(NC(=O)C2CCCCC2)nc2ccccc21	LEDGF integ inh 28 | IN multimer up inactive | TR-FRET interf inactive | LEDGF integ conf 17
Clc1ccccc1NN=Cc1ccccn1	none
